From the supplement of paper PMC10849652
Of roughly 7,900 targets only a part is listed; those with a hit were picked by preference. About 0.6% of all pairs of compound and target were hits. A number with no mark means an inactive call.

Tests used:
Assay in all cases: log2 fold change, soluble protein after heating vs DMSO (PISA); higher = thermal stabilisation; K562 cells, 10 uM, 30 min; active = over 0.2 and 3.5 SD of the protein, either way, in both replicates (recomputed)
[1] = compound: COC1=CC=C(C=C1)CN2C=CC3=C2C=C(C=C3)C(=O)NO
In short: (§1)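 Aliquots of K562 cells (2×10^6 cells/mL) treated with 10 μM compound for 30 min were heated for 3 min over 48°C-58°C. After pooling and extraction in PBS with 0.5% NP-40 at 4°C, soluble protein from a 21,000xg, 90 min spin was quantified by TMTpro 16plex LC-MS/MS with channel sums equalised. Thermal stability is expressed against control samples, from duplicates, as a log2 fold change.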

filanesib = compound: CON(C)C(=O)N1N=C(c2cc(F)ccc2F)S[C@@]1(CCCN)c1ccccc1 [filanesib]
In short: as §1

zotarolimus = compound: CO[C@H]1C[C@@H]2CC[C@@H](C)[C@@](O)(O2)C(=O)C(=O)N2CCCC[C@H]2C(=O)O[C@H]([C@H](C)C[C@@H]2CC[C@H](n3cnnn3)[C@H](OC)C2)CC(=O)[C@H](C)/C=C(\C)[C@@H](O)[C@@H](OC)C(=O)[C@H](C)C[C@H](C)/C=C/C=C/C=C/1C [zotarolimus]
In short: as §1

idasanutlin = compound: COc1cc(C(=O)O)ccc1NC(=O)[C@@H]1N[C@@H](CC(C)(C)C)[C@](C#N)(c2ccc(Cl)cc2F)[C@H]1c1cccc(Cl)c1F [idasanutlin]
In short: as §1

alisertib = compound: COc1cc(Nc2ncc3c(n2)-c2ccc(Cl)cc2C(c2c(F)cccc2OC)=NC3)ccc1C(=O)O [alisertib]
In short: as §1

[2] = compound: COc1cc2nc(-c3cc(F)ccc3O)nc(N[C@@H]3CNC[C@H]3C(C)(C)O)c2cc1OC
In short: as §1

gefitinib = compound: COc1cc2ncnc(Nc3ccc(F)c(Cl)c3)c2cc1OCCCN1CCOCC1 [gefitinib]
In short: as §1

[3] = compound: COc1cccc2cc(-c3nc([C@H]4CC[C@H](C(=O)O)CC4)n4ncnc(N)c34)[nH]c12
In short: as §1

lapatinib = compound: CS(=O)(=O)CCNCc1ccc(-c2ccc3ncnc(Nc4ccc(OCc5cccc(F)c5)c(Cl)c4)c3c2)o1 [lapatinib]
In short: as §1

pictilisib = compound: CS(=O)(=O)N1CCN(Cc2cc3nc(-c4cccc5[nH]ncc45)nc(N4CCOCC4)c3s2)CC1 [pictilisib]
In short: as §1

[4] = compound: CS(=O)(=O)c1ccc(-c2cnc(N)c(C(=O)Nc3ccccc3)n2)cc1
In short: as §1

crizotinib = compound: C[C@@H](Oc1cc(-c2cnn(C3CCNCC3)c2)cnc1N)c1c(Cl)ccc(F)c1Cl [crizotinib]
In short: as §1

[5] = compound: C[C@@H]1COCCN1C2=NC(=NC(=C2)C3(CC3)S(=O)(=O)C)C4=C5C=CNC5=CC=C4
In short: as §1

[6] = compound: C[C@H](C1=CC=C(C=C1)C(=O)NC2=C3C=CNC3=NC=C2)N
In short: as §1

duvelisib = compound: C[C@H](Nc1ncnc2nc[nH]c12)c1cc2cccc(Cl)c2c(=O)n1-c1ccccc1 [duvelisib]
In short: as §1

gandotinib = compound: Cc1cc(Nc2cc(CN3CCOCC3)c3nc(C)c(Cc4ccc(Cl)cc4F)n3n2)n[nH]1 [gandotinib]
In short: as §1

tozasertib = compound: Cc1cc(Nc2cc(N3CCN(C)CC3)nc(Sc3ccc(NC(=O)C4CC4)cc3)n2)n[nH]1 [tozasertib]
In short: as §1

[7] = compound: Cc1cc(SCc2sc(-c3ccc(C(F)(F)F)cc3)nc2C)ccc1OCC(=O)O
In short: as §1

doramapimod = compound: Cc1ccc(-n2nc(C(C)(C)C)cc2NC(=O)Nc2ccc(OCCN3CCOCC3)c3ccccc23)cc1 [doramapimod]
In short: as §1

ispinesib = compound: Cc1ccc(C(=O)N(CCCN)[C@@H](c2nc3cc(Cl)ccc3c(=O)n2Cc2ccccc2)C(C)C)cc1 [ispinesib]
In short: as §1

Sequence of UniProt Q9BVP2 (Q9BVP2 whole entry, looked up): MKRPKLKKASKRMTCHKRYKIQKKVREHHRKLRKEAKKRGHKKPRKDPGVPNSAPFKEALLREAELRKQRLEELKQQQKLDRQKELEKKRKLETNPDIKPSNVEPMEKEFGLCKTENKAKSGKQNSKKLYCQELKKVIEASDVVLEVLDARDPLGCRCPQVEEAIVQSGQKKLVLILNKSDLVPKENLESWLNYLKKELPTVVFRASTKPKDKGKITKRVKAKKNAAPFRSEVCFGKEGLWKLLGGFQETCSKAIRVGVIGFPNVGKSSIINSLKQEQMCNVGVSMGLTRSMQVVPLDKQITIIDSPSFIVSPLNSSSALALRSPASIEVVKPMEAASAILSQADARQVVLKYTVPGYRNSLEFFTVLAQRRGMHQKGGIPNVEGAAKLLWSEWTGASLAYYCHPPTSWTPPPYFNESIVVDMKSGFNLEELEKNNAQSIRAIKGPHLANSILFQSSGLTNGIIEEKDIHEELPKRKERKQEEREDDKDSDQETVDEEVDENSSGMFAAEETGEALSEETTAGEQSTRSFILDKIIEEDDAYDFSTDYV
Sequence of UniProt O15117 (O15117 whole entry, looked up): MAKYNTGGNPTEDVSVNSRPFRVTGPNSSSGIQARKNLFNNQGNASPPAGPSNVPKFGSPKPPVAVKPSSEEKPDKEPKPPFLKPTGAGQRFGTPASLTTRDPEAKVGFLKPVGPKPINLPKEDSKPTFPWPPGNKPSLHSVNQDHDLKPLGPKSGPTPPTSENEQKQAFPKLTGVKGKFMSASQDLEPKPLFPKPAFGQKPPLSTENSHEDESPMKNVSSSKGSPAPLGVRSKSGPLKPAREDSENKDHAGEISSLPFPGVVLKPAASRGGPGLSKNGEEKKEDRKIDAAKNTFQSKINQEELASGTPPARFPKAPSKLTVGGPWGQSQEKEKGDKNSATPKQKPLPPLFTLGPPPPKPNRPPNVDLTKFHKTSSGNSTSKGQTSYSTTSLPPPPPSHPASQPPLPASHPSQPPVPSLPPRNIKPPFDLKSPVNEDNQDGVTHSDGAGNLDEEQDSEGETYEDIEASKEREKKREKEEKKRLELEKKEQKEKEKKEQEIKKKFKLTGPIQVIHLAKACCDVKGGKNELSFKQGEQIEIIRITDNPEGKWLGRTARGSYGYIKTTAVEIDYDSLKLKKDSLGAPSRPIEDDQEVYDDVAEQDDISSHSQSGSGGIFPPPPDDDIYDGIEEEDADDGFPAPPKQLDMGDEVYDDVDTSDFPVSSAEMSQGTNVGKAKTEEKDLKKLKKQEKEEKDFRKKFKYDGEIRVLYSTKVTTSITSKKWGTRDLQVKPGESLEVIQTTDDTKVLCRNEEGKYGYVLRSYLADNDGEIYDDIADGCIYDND
Sequence of UniProt A6NDN3 (A6NDN3 whole entry, looked up): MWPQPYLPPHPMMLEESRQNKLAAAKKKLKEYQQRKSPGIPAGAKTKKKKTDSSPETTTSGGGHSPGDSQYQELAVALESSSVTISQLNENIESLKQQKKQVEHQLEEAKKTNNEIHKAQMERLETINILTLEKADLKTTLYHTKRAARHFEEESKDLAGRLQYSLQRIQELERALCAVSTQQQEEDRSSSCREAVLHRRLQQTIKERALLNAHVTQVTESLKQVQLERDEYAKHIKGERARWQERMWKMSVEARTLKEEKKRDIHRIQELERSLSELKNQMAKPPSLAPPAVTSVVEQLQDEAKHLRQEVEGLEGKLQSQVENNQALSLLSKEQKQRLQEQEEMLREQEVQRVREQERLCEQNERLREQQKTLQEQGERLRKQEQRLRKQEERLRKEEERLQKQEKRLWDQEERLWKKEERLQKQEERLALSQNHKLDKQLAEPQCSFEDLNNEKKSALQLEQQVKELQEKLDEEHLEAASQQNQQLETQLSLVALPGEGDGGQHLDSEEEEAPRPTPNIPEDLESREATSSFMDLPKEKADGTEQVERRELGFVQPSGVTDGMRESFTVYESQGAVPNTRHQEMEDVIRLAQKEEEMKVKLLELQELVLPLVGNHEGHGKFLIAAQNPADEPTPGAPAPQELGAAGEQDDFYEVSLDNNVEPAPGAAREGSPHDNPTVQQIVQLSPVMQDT
Sequence of UniProt Q9UQC2 (Q9UQC2 whole entry, looked up): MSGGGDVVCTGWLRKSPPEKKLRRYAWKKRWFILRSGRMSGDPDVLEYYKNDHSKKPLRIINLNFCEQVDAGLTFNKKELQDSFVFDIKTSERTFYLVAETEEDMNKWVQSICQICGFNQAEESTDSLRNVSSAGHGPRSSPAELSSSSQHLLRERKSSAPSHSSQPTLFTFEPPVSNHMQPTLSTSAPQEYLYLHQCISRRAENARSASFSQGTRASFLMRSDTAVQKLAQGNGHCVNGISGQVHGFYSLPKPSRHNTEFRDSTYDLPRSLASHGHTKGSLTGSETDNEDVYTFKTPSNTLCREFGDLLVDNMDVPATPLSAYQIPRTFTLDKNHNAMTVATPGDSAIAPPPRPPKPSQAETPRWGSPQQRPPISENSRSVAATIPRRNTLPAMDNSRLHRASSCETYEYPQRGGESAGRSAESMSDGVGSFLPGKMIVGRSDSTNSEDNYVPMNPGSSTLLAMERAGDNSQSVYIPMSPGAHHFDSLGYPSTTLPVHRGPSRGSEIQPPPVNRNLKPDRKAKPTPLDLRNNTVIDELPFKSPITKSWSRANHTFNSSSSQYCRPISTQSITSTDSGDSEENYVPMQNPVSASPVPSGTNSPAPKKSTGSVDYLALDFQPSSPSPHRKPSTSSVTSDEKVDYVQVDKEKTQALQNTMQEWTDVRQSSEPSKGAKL
Sequence of UniProt Q8IVP5 (Q8IVP5 whole entry, looked up): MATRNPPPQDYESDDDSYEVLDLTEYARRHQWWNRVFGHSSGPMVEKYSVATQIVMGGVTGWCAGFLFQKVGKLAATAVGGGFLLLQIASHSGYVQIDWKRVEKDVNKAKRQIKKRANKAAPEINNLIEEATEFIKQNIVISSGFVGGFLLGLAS
Sequence of UniProt Q9Y324 (Q9Y324 whole entry, looked up): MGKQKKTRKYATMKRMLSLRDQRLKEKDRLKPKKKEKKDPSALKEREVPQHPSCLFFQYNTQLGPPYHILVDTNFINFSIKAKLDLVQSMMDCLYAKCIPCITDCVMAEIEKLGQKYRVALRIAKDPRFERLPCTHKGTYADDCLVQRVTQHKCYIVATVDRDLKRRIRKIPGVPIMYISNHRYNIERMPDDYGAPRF
Sequence of UniProt P49840 (P49840 whole entry, looked up): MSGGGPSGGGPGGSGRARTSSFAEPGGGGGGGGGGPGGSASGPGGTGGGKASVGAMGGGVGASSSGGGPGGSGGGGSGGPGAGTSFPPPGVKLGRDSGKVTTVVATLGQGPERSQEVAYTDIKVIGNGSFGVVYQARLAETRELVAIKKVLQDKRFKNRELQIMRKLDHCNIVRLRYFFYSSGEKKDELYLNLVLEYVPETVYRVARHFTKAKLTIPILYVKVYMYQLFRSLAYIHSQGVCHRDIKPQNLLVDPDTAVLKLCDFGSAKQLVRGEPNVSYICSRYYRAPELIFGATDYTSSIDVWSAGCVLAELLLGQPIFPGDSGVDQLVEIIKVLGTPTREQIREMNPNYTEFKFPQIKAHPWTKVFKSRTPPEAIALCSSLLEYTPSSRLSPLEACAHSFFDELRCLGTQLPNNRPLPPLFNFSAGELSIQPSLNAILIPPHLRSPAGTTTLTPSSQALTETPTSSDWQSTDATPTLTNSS
Sequence of UniProt I6L899 (I6L899 whole entry, looked up): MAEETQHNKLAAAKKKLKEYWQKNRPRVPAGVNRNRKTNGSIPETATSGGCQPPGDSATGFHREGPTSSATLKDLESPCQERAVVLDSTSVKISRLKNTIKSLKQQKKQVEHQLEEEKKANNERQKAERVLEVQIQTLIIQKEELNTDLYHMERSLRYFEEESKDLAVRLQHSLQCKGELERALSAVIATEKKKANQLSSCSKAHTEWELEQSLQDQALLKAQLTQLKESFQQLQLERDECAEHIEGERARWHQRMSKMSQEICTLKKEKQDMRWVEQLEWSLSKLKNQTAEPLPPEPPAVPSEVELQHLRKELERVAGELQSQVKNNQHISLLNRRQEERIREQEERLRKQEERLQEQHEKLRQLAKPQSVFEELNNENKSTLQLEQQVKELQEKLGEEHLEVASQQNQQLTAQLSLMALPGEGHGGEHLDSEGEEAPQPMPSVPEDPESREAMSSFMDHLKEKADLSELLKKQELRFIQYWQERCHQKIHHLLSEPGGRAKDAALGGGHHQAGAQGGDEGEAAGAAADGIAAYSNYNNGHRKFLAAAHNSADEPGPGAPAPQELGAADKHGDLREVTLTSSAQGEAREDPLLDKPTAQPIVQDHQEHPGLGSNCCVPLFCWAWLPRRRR
Sequence of UniProt Q13547 (Q13547 whole entry, looked up): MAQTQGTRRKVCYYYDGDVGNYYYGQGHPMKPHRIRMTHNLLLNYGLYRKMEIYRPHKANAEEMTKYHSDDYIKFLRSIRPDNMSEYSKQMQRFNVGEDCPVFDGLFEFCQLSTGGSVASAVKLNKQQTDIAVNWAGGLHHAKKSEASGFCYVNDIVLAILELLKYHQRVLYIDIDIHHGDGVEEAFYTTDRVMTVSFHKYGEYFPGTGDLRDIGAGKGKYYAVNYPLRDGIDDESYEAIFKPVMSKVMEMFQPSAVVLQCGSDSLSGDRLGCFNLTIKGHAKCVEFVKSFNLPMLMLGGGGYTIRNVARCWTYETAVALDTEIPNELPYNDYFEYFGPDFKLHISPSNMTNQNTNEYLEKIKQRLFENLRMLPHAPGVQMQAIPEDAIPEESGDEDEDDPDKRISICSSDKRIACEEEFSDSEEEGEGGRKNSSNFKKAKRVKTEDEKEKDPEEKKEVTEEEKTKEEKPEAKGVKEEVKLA
Sequence of UniProt P01344 (P01344 whole entry, looked up): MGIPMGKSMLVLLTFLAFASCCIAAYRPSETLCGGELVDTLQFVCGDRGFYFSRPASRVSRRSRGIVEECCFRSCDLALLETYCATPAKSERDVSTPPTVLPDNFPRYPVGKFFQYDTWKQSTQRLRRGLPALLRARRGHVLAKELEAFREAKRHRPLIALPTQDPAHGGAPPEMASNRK

Row | Target | log2 fold change [1] | log2 fold change (filanesib) | log2 fold change (zotarolimus) | log2 fold change (idasanutlin) | log2 fold change (alisertib) | log2 fold change [2] | log2 fold change (gefitinib) | log2 fold change [3] | log2 fold change (lapatinib) | log2 fold change (pictilisib) | log2 fold change [4] | log2 fold change (crizotinib) | log2 fold change [5] | log2 fold change [6] | log2 fold change (duvelisib) | log2 fold change (gandotinib) | log2 fold change (tozasertib) | log2 fold change [7] | log2 fold change (doramapimod) | log2 fold change (ispinesib)
1 | FAM91A1 (UniProt Q658Y4) | -0.081 | -0.059 | 0.029 | -0.044 | -0.076 | -0.003 | -0.013 | 0.035 | 0.045 | -0.047 | -0.11 | -0.006 | 0.192 | -0.034 | -0.008 | -0.08 | 0.022 | -0.001 | -0.012 | 0.014
2 | GTPBP6 (UniProt O43824) | -0.105 | 0.049 | 0.061 | 0.018 | -0.217 | – | -0.146 | 0 | – | -0.012 | -0.002 | 0.012 | 0.197 | -0.066 | -0.002 | 0.003 | 0.087 | -0.006 | 0.06 | 0.076
3 | GAB2 (UniProt Q9UQC2) | 0.044 | -0.053 | -0.145 | 0.084 | 0.007 | -0.526 | – | -0.236 | 0.033 | -0.348 | -0.084 | -0.899 (active) | -0.361 | 0.033 | -0.836 (active) | -0.071 | -0.34 | 0.181 | 0.118 | -0.511
4 | GPKOW (UniProt Q92917) | -0.055 | -0.118 | 0.024 | -0.06 | 0.039 | -0.021 | 0.047 | 0.11 | -0.005 | -0.037 | 0.004 | -0.147 | 0.104 | -0.004 | 0.087 | -0.094 | -0.121 | 0.195 | -0.03 | -0.013
5 | GSK3A (UniProt P49840) | -0.028 | -0.087 | -0.029 | -0.107 | 0.051 | 0.088 | -0.008 | 0.045 | -0.016 | 0.188 | 0.322 (active) | 0.129 | 0.053 | 0.015 | 0.044 | 0.201 | -0.006 | 0.015 | -0.039 | 0.072
6 | FUNDC1 (UniProt Q8IVP5) | – | -0.193 | – | – | 0.011 | -0.138 | – | 0.172 | 0.101 | – | 0.046 | – | – | – | – | – | – | – | – | –
7 | FAT1 (UniProt Q14517) | 0.098 | 0.097 | -0.08 | – | -0.267 | 0.027 | 0.023 | -0.098 | 0.029 | 0.041 | 0.027 | 0.061 | -0.054 | 0.144 | 0.026 | 0.061 | -0.124 | 0.009 | -0.435 (active) | -0.096
8 | FGG (UniProt P02679) | – | – | – | – | – | -0.068 | – | – | -0.001 | -0.367 | – | – | – | – | – | -0.153 | – | – | – | -0.052
9 | GREB1 (UniProt Q4ZG55) | 0.448 | 0.074 | 0.07 | -0.023 | – | – | – | – | – | – | 0.121 | 0.163 | -0.046 | 0.12 | – | – | -0.171 | – | -0.007 | –
10 | GOLGA8R (UniProt I6L899) | 0.591 (active) | – | -0.027 | 0.022 | – | 0.345 | – | – | -0.093 | 0.01 | – | -0.009 | – | -0.059 | 0.242 | 0.324 | -0.033 | -0.067 | 0.108 | -0.038
11 | FAT2 (UniProt Q9NYQ8) | 0.247 | – | 0.104 | – | 0.208 | 0.031 | – | -0.024 | -0.089 | -0.497 | – | -0.148 | 0.131 | 0.306 | 0.372 | -0.149 | -0.184 | 0.121 | 0.006 | -0.006
12 | HDAC1 (UniProt Q13547) | – | 0.059 | -0.019 | -0.023 | 0.031 | 0 | 0.025 | 0.024 | 0.141 | 0.06 | 0.011 | 0.084 | 0.001 | 0.115 | 0.045 | -0.02 | -0.033 | 0.06 | -0.018 | 0.038
13 | GNL3 (UniProt Q9BVP2) | – | -0.038 | -0.012 | -0.212 | -0.12 | – | 0.067 | 0.071 | – | 0.061 | 0.126 | – | -0.009 | 0.065 | 0.124 | 0.098 | -0.079 | -0.053 | – | –
14 | FCF1 (UniProt Q9Y324) | -0.026 | 0.405 | – | – | -0.272 | 0.1 | – | -0.299 | 0.157 | -0.262 | 0.06 | -0.054 | -0.225 | – | -0.592 | 0.155 | 0.021 | 0.103 | 0.244 | -0.095
15 | IGF2 isoform 3 (UniProt P01344) | 0.041 | – | – | – | – | – | – | – | – | – | – | -0.07 | – | – | 0.175 | – | – | 0.03 | -0.13 | –
16 | HDAC10 (UniProt Q969S8) | – | – | -0.022 | -0.157 | -0.264 | 0.049 | 0.168 | 0.065 | 0.044 | 0.084 | – | – | – | -0.045 | 0.04 | 0.008 | -0.113 | 0.042 | – | 0.065
17 | GPNMB (UniProt Q14956) | – | – | – | – | – | – | – | – | – | – | – | – | -0.151 | – | – | – | – | – | – | –
18 | GOLGA6B (UniProt A6NDN3) | 0.088 | -0.115 | – | – | -0.092 | – | 0.012 | 0.102 | – | 0.144 | -0.003 | 0.05 | 0.036 | – | – | 0.404 | – | – | -0.139 | –
19 | FASTKD1 (UniProt Q53R41) | -0.037 | -0.011 | -0.192 | -0.028 | – | – | 0.473 | – | – | 0.127 | 0.097 | 0.001 | 0.097 | -0.027 | 0.035 | -0.284 | -0.253 | 0.12 | 0.037 | -0.013
20 | HNRNPK isoform 3 (UniProt P61978) | -0.025 | 0.077 | – | – | -0.063 | – | -0.066 | 0.005 | – | 0.057 | -0.056 | -0.009 | -0.237 | – | 0.038 | -0.082 | 0.004 | -0.037 | 0.05 | 0.014
21 | FIZ1 (UniProt Q96SL8) | -0.081 | 0.078 | 0.048 | – | 0.117 | – | 0.001 | -0.108 | – | 0.016 | -0.05 | 0.018 | -0.354 | 0.074 | -0.251 | 0.024 | – | 0.017 | 0.044 | –
22 | FYB1 isoform 3 (UniProt O15117) | 0.001 | 0.06 | – | -0.106 | -0.035 | 0.026 | 0.103 | 0.134 | 0.068 | 0.108 | -0.025 | -0.11 | 0.046 | – | -0.344 (active) | 0.057 | 0.009 | 0.067 | 0.021 | -0.083
